# Experimental data: PubChem BioAssay (EPA / NIEHS)
# Inconclusive results are not listed. Calls of active or inactive are those of the source. The calls were made as follows, unless noted: active = hit-call score of the fitted dose curve at least 0.9, where 1 is the maximum; inconclusive = response in the unintended direction; inactive = score below 0.9.
# Columns and labels:
# [1] = CEETOX_H295R_CORTISOL_noMTC: CeeTox H295R High-throughput Steroidogenesis Assay for Cortisol, maximum tolerated concentration (MTC) filtered results only (AID 2283916; active = hit-call score of the fitted dose curve at least 0.9, where 1 is the maximum; inactive = score below 0.9); conditions: actives raise or lower the signal
# In short: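 Cortisol secretion measured by LC-MS/MS after 48 h chemical treatment (final 0.1% DMSO) of forskolin-primed (10 uM, 48 h) H295R cells; gain or loss fitted relative to DMSO, without maximum-tolerated-concentration filtering.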
# [2] = CEETOX_H295R_CORTIC_noMTC: CeeTox H295R High-throughput Steroidogenesis Assay for Corticosterone (CORTIC), maximum tolerated concentration (MTC) filtered results only (AID 2283917; active = hit-call score of the fitted dose curve at least 0.9, where 1 is the maximum; inactive = score below 0.9); conditions: actives raise or lower the signal
# In short: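 Human adrenal H295R cells were prestimulated 48 h with 10 uM forskolin, then exposed 48 h to chemical in 0.1% DMSO. Medium corticosterone was MTBE-extracted and quantified by HPLC-MS/MS; bidirectional fits versus DMSO, concentrations not MTC-filtered.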
# [3] = CEETOX_H295R_DOC_noMTC: CeeTox H295R High-throughput Steroidogenesis Assay for DOC, maximum tolerated concentration (MTC) filtered results only (AID 2283918; active = hit-call score of the fitted dose curve at least 0.9, where 1 is the maximum; inactive = score below 0.9); conditions: actives raise or lower the signal
# In short: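 11-Deoxycorticosterone secreted by human adrenal H295R cells quantified by HPLC-MS/MS after 48 h chemical exposure (0.1% DMSO), following 48 h 10 uM forskolin prestimulation. Concentrations not filtered by MTT-derived MTC; bidirectional fitting.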
# [4] = CEETOX_H295R_PROG_noMTC: CeeTox H295R High-throughput Steroidogenesis Assay for Progesterone (PROG), maximum tolerated concentration (MTC) filtered results only (AID 2283920; active = hit-call score of the fitted dose curve at least 0.9, where 1 is the maximum; inactive = score below 0.9); conditions: actives raise or lower the signal
# Experimental: CEETOX_H295R is a cell-based, multiplexed-readout assay that uses H295R, a human adrenal gland cell line, with measurements taken at 48 hours after chemical dosing in a 96-well plate.CEETOX_H295R_PROG_noMTC is one of 12 assay component(s) measured or calculated from the CEETOX_H295R assay (11 hormones and 1 viability assay). It is designed to make measurements of hormone induction, a form of inducible reporter, as detected with absorbance signals by HPLC-MS-MS technology. The concentrations for these components have not been pre-filtered for the maximum tolerated concentration (MTC) based on the MTT assay (_noMTC).Data from the assay component CEETOX_H295R_PROG_noMTC was analyzed into 1 assay endpoint. This assay endpoint, CEETOX_H295R_PROG_noMTC, was analyzed with bidirectional fitting relative to DMSO as the negative control and baseline of activity. […]
# Cell culture and media preparation procedures were conducted in accordance with OECD Test No. 456 guidelines, with minor modifications. […] For steroid quantification, media samples were shipped to OpAns, LLC (Durham, NC) on dry ice, and samples were thawed to room temperature prior to liquid-liquid extraction. […] Steroid hormones were separated by HPLC, eluted using a reverse phase C18 gradient with electrospray positive ionization, followed by quantification by tandem mass spectrometry (MS/MS). […]
# PGR (gene 5241) [5] = target: PGR (gene 5241) (UniProt P06401); assay: TOX21_PR_BLA_Followup_Antagonist_ratio: Tox21 HEK293 Progesterone Receptor (PR) Antagonism Beta-lactamase Follow-Up Assay, Ratio (AID 2283934);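 also: PR-UAS-bla HEK293T cells stimulated with 1 nM R5020 agonist for 16 hr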
# In short: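 Cells are plated, rested 6 hr, then dosed with test compound in DMSO and challenged with 1 nM promegestone. After 16 hr incubation, substrate loading for 2 h at room temperature precedes fluorescence reading; viability is measured in the same wells.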
# [6] = TOX21_PR_BLA_Followup_Agonist_viability: Viability Assessment in the Tox21 HEK293 Progesterone Receptor (PR) Agonism Beta-lactamase Follow-Up Assay (AID 2283935);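 also: signal loss means lower viability so actives are cytotoxic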
# Experimental: TOX21_PR_BLA_Followup is a secondary assay for specificity for the TOX21_PR_BLA_Agonist assay. To differentiate true PR agonists from cytotoxic substances, this follow up assay is multiplexed with a cell viability assay. The compounds were also tested for auto fluorescence that may interfere with the biological target readout resulting in potential false positives and/or negatives. To identify the compounds that stimulate PR signaling, a PR-UAS-bla GripTite cell line i.e. PR-UAS-bla HEK293T (Invitrogen, Carlsbad, CA, USA) containing a beta-lactamase reporter gene under the control of an UAS response element was used to screen Tox21 10K compound library. The cytotoxicity of the Tox21 compound library against the PR-bla cell line was tested in parallel by measuring the cell viability using CellTiter-Glo assay in the same wells. TOX21_PR_BLA_Followup_Agonist_viability is a component of the TOX21_PR_BLA_Followup_Agonist assay. This component measures cell viability using the CellTiter-Glo Luciferase-coupled ATP quantitation.TOX21_PR_BLA_Followup_Agonist_viability used a type of viability reporter where loss-of-signal activity can be used to understand changes in the cell viability. Furthermore, this assay endpoint can be referred to as a secondary readout, because this assay has produced multiple assay endpoints where this one serves a viability function. To generalize the intended target to other relatable targets, this assay endpoint is annotated to the cell cycle intended target family, where the subfamily is cytotoxicity.
# Assay Protocol: PR-UAS-bla HEK293T cells were dispensed at 3,000 cells/5 uL of assay medium containing 2% charcoal stripped FBS per well into black wall/clear-bottom 1536-well plates using a Multidrop Combi (ThermoFisher Scientific, Waltham, MA) dispenser. After the assay plates were incubated at a 37C and 5% CO2 for 6 hr, 23 nL of compounds dissolved in DMSO, positive controls or DMSO only was transferred to the assay plate by a Pintool station (Kalypsys, San Diego, CA). The plates were incubated at 37C and 5% CO2 for 16 hr. Then 1 uL of LiveBLAzer B/G FRET substrate was added using a Flying Reagent Dispenser (FRD, Aurora Discovery, San Diego, CA), the plates were incubated at room temperature for 2 hours, and fluorescence intensity was measured by an Envision plate reader (PerkinElmer, Shelton, CT). For cell viability readout that measures cytotoxicity, 4 uL/well of CellTiter-Glo reagent was added into the assay plates using a FRD. After 30 min incubation at room temperature, the luminescence intensity in the plates was measured using a ViewLux (PerkinElmer) plate reader.
# [7] = TOX21_PR_BLA_Followup_Antagonist_viability: Viability Assessment in the Tox21 HEK293 Progesterone Receptor (PR) Antagonism Beta-lactamase Follow-Up Assay (AID 2283936);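 also: cells exposed to compound with R5020 agonist for 16 h; hits lower the luminescence signal meaning cytotoxicity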
# In short: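 PR-UAS-bla HEK293T cells in medium with 2% charcoal-stripped FBS were treated with compounds plus R5020 for 16 hr at 37C. After the beta-lactamase read, CellTiter-Glo was added to the same wells and luminescence read after 30 min at room temperature.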
# PGR (gene 5241) [8] = target: PGR (gene 5241) (UniProt P06401); assay: TOX21_PR_LUC_Followup_Antagonist: Tox21 HEK293 Progesterone Receptor (PR) Antagonism Luciferase Follow-Up Assay (AID 2283938);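 also: curve fitted upward as signal gain over DMSO baseline despite antagonist label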
# In short: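 Cells are grown 5 days in charcoal-stripped-FBS assay medium, plated, left 5 h, then dosed with compound and incubated 16 h. ONE-Glo reagent is added and luminescence read after 30 min.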
# PGR (gene 5241) [9] = target: PGR (gene 5241) (UniProt P06401); assay: TOX21_PR_BLA_Followup_Agonist_ratio: Tox21 HEK293 Progesterone Receptor (PR) Agonism Beta-lactamase Follow-Up Assay, Ratio (AID 2283933)
# In short: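 Cells were seeded and held 6 hr before compound addition, exposed for 16 hr at 37C, then given FRET substrate for 2 hr at room temperature. Agonism was scored from the blue/green substrate cleavage ratio against DMSO controls.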
# PGR (gene 5241) [10] = target: PGR (gene 5241) (UniProt P06401); assay: TOX21_PR_LUC_Followup_Agonist: Tox21 HEK293 Progesterone Receptor (PR) Agonism Luciferase Follow-Up Assay (AID 2283937; active = hit-call score of the fitted dose curve at least 0.9, where 1 is the maximum; inactive = score below 0.9)
# In short: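 Seed HEK293-PR-A-luc cells, wait 5 h, add compounds in DMSO, incubate 16 h at 37C, add ONE-Glo, read luminescence after 30 min. Activity is increase over DMSO controls; run with a viability counter-screen.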
# Sequence of PGR (gene 5241) (P06401 whole entry, looked up): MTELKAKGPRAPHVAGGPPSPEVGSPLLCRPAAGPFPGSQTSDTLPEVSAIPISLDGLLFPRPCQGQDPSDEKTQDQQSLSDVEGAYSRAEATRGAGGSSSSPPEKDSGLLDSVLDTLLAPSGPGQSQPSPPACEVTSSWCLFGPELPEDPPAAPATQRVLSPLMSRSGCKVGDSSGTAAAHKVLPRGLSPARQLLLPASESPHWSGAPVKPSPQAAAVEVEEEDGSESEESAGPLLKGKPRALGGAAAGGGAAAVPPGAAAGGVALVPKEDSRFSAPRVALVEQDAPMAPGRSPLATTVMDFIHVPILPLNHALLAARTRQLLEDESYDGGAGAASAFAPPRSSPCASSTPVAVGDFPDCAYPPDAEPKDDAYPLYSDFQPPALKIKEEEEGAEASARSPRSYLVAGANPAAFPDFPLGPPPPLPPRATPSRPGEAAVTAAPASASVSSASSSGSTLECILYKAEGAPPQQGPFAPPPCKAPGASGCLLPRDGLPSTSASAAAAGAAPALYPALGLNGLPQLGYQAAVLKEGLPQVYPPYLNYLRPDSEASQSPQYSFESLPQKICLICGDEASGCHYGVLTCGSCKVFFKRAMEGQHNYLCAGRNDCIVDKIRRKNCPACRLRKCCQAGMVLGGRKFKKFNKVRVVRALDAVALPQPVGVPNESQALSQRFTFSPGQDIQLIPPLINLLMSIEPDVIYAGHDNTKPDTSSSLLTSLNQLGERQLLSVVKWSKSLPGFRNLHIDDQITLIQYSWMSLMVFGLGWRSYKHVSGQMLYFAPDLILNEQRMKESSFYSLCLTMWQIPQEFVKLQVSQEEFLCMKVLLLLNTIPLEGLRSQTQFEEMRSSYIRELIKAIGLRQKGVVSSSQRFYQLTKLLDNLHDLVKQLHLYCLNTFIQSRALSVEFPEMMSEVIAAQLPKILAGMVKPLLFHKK
structure (smiles),measurement,setting,value
CC1CC(OC(=O)c2ccccc2O)CC(C)(C)C1 (configuration not stated),outcome,[1],inactive
same,outcome,[2],inactive
same,outcome,[3],inactive
same,outcome,[4],inactive
COC(=O)C1=C(C)NC(C)=C(C(=O)OCCN(C)Cc2ccccc2)C1c1cccc([N+](=O)[O-])c1 (configuration not stated),AC50,PGR (gene 5241) [5],25 µM (active)
same,AC50,[6],79.9 µM (active)
same,AC50,[7],72.7 µM (active)
same,AC50,PGR (gene 5241) [8],21.8 µM (active)
Cc1ccc(C(C)C)cc1O,outcome,[1],inactive
same,outcome,[2],inactive
same,outcome,[3],inactive
same,AC50,[4],41.4 µM (active)
CC(=O)[C@H]1CC[C@H]2[C@@H]3CC=C4C[C@@H](O)CC[C@]4(C)[C@H]3CC[C@]12C,outcome,PGR (gene 5241) [5],inactive
same,outcome,[6],inactive
same,outcome,[7],inactive
same,outcome,PGR (gene 5241) [8],inactive
C[C@H]1C[C@H]2[C@@H]3CCC4=CC(=O)C=C[C@]4(C)[C@@]3(F)[C@@H](O)C[C@]2(C)[C@@]1(O)C(=O)COP(=O)(O)O,outcome,PGR (gene 5241) [5],inactive
same,outcome,[6],inactive
same,outcome,[7],inactive
C#C[C@]1(O)CC[C@H]2[C@@H]3CCC4=Cc5oncc5C[C@]4(C)[C@H]3CC[C@@]21C,AC50,PGR (gene 5241) [5],0.0919 µM (active)
same,outcome,[6],inactive
same,outcome,[7],inactive
same,outcome,PGR (gene 5241) [8],inactive
O=c1cc(-c2ccccc2)oc2cc(O)cc(O)c12,outcome,PGR (gene 5241) [9],inactive
same,AC50,PGR (gene 5241) [5],8.76 µM (active)
same,outcome,[6],inactive
same,outcome,[7],inactive
same,AC50,PGR (gene 5241) [10],31 µM (active)
same,outcome,PGR (gene 5241) [8],inactive
C[C@H]1C[C@@H]2[C@H]([C@@H](O)C[C@@]3(C)[C@H]2CC[C@]3(O)C(=O)CO)[C@@]2(C)C=CC(=O)C=C12,AC50,PGR (gene 5241) [9],58.7 µM (active)
same,outcome,PGR (gene 5241) [5],inactive
same,outcome,[6],inactive
same,outcome,[7],inactive
same,AC50,PGR (gene 5241) [10],0.334 µM (active)
C[C@]12CC[C@H]3[C@@H](CCC4=CC(=O)CC[C@@]43C)[C@@H]1CC[C@@H]2C(=O)CO,outcome,PGR (gene 5241) [5],inactive
same,outcome,[6],inactive
same,outcome,[7],inactive
same,outcome,PGR (gene 5241) [8],inactive
CCCc1c(OCCCOc2ccc(OCC(=O)O)cc2)ccc(C(C)=O)c1O,outcome,PGR (gene 5241) [9],inactive
same,AC50,PGR (gene 5241) [5],31.5 µM (active)
same,outcome,[6],inactive
same,outcome,[7],inactive
same,outcome,PGR (gene 5241) [10],inactive
same,AC50,PGR (gene 5241) [8],63.6 µM (active)
O=C(Oc1ccccc1)c1ccc(O)cc1,outcome,PGR (gene 5241) [5],inactive
same,outcome,[6],inactive
same,outcome,[7],inactive
